Among all 48,000 compounds or so, about 13,000 (27%) showed an effect of 50% or more. Some of the results follow.
These molecules were tested on Wolbachia pipientis (assay: Anti-Wolbachia Cell-Based Screen). Settings: 5 µM.
Assay type: functional
Parameters: scale not given: in the data most compounds retested in dose-response had high values
In the case of `CC(C)(CNC(=O)C1CCCN(C(N)=O)C1)c1cccc(Cl)c1` (stereo unspecified), the “Percent Effect” value is reported as -3.245%.
In the case of `CN(C)c1cccc(C2CCCN2CCCN2CCOC2=O)c1` (stereo unspecified), the “Percent Effect” value is reported as -17.44%.
`Cc1nc(CNC(=O)NC2CCN(c3ncccn3)CC2)cs1` was tested, and the “Percent Effect” value was 78.89%.
`CC(C)c1nc(N2CCC(N3CCSCC3)CC2)c2cnn(C)c2n1` was tested, and the “Percent Effect” value was 102.9%.
With `COc1ncccc1C(=O)Nc1nc2c(s1)CN(S(=O)(=O)C1CC1)CC2` the “Percent Effect” value was -5.987%.
`COc1ccc(CN(C(=O)C2CCCOC2)c2ccncc2)cc1` (stereo unspecified) was tested, and the “Percent Effect” value was -5.222%.
In the case of `CCN1C(=O)C2(CCOCC2)c2cc(NC(=O)COC)ccc21`, the “Percent Effect” value is reported as 1.52%.
With `COc1ccccc1OC1(C(=O)O)CCN(c2ccccn2)CC1` the “Percent Effect” value was -33.54%.
`Cc1cccc(NS(=O)(=O)c2ccc(C#N)nc2)c1C#N` was tested, and the “Percent Effect” value was -1.647%.
For `CCCn1cc2c(C(F)F)cc(SCC(=O)O)nc2n1`, the “Percent Effect” value was 93.6%.
For `CN(CCc1ccccn1)C1CCCN(Cc2noc(C3CC3)n2)C1` (stereo unspecified), the “Percent Effect” value was 103.4%.
In the case of `CC(=O)N(c1ccc(C)cc1)c1nc(CN2CCCCC2C)cs1` (stereo unspecified), the “Percent Effect” value is reported as 5.84%.
With `CCOC(=O)c1nc(CN2CCN(C(=O)NC3CCCCC3)CC2)cs1` the “Percent Effect” value was 0.1108%.
`COCCn1c(C(=O)NCC(C)C(=O)O)cc2ccccc21` (stereo unspecified) was tested, and the “Percent Effect” value was 18.09%.
For `CCOC(=O)c1coc(N2CCC(C(C)N3CCCC3)CC2)n1` (stereo unspecified), the “Percent Effect” value was 0%.
`CCC(=O)NC(CC(C)C)c1cccs1` (stereo unspecified) was tested, and the “Percent Effect” value was 11.67%.
With `Cc1ccc(CN2CCC[C@]3(C(=O)O)CN(CC4CC4)C[C@@H]3C2)s1.O=C(O)C(F)(F)F.O=C(O)C(F)(F)F` the “Percent Effect” value was 98.43%.
With `O=C(O)C(F)(F)F.c1cncc(C2CC3(CCN(c4cnccn4)CC3)c3ccccc32)c1` (stereo unspecified) the “Percent Effect” value was 23.08%.
With `CC(C)CN1CC2(CCN(C(=O)C3CNC(=O)N3)CC2)CC1=O` (stereo unspecified) the “Percent Effect” value was -19.59%.
In the case of `OCc1ccc(CN2CCC(n3cc(-c4ccsc4)nn3)CC2)o1`, the “Percent Effect” value is reported as -3.234%.
In the case of `COc1cccc(SCCCn2cnc3c(N)ncnc32)c1`, the “Percent Effect” value is reported as 97.7%.
In the case of `CN(Cc1nccn1C)S(=O)(=O)c1cccc(C#N)c1`, the “Percent Effect” value is reported as 5.7%.
With `O=C1[C@H]2CN(S(=O)(=O)c3cccs3)C[C@H]2CN1CC1CC1` the “Percent Effect” value was -15.27%.
In the case of `Cc1nn(C)c(C)c1NC(=O)CNC(c1ccccc1)C1CCC1` (stereo unspecified), the “Percent Effect” value is reported as -2.911%.
With `Cc1n[nH]c(=O)c2c(NC(=O)CN3CCCC(C(F)(F)F)C3)oc(C)c12` (stereo unspecified) the “Percent Effect” value was 17.73%.
In the case of `CCN(CC)Cc1cc(C(=O)N2CCCC(CC)(C(=O)O)C2)c(C)o1` (stereo unspecified), the “Percent Effect” value is reported as 1.255%.
In the case of `CC(C)CCC(=O)NCc1ccc(N2CCCCC2)cc1`, the “Percent Effect” value is reported as 9.507%.
In the case of `COc1cc(CNCc2ccnc(N3CCOCC3)c2)cc(OC)c1`, the “Percent Effect” value is reported as 97.96%.
In the case of `O=C(NCCSCc1cccs1)C1CCCN(C(=O)N2CCCC2)C1` (stereo unspecified), the “Percent Effect” value is reported as -5.994%.
For `COC(=O)[C@H]1CN(C(=O)NC(C)C)CCN1C(=O)c1cccs1`, the “Percent Effect” value was 13.93%.
With `Cc1nc(N2CCN(C(=O)C3CC3)CC2)c2c(n1)c(C)nn2C` the “Percent Effect” value was 1.518%.
